Screens from PubChem.
M1 PAM: positive allosteric modulators of human M1 muscarinic receptor | CHO-K1 hM1, Fluo-8 calcium fluorescence, ACh EC20; 0% = ACh EC20, 100% = maximal ACh | activation, % at 3 µM | 0.088% of 360,000 active | AID 588819; in the data active = activation above about 19%, passing the limit was not always enough
Target sequence (P11229 whole entry, looked up): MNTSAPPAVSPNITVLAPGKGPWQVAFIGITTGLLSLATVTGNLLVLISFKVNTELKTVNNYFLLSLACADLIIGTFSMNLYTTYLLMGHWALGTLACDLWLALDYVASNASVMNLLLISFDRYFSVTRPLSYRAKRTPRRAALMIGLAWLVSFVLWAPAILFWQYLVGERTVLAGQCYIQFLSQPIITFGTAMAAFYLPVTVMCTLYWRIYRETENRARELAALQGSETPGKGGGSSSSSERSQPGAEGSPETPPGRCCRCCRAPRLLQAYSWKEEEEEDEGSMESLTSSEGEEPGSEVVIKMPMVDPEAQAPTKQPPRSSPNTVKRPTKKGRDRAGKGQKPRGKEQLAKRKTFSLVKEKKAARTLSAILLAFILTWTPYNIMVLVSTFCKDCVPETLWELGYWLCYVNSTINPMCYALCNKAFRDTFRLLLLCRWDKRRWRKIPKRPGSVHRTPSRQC
CHRM1 agonist: human M1 muscarinic receptor agonism; CHO-K1 hM1, Fluo-8 calcium fluorescence, agonist mode; 0% DMSO, 100% acetylcholine EC100; activation, % at 3 µM; 0.33% of 360,000 active;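 active = activation above the run's mean compound activation plus 3 SD, cut at about 16% in these data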;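 also: peak over basal fluorescence ratio within a 140 s kinetic read after compound addition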
M1 PAM parental: counter-screen for M1 PAMs: effect in parental CHO-K1 cells; ATP EC20, Fluo-8 calcium fluorescence; 0% at ATP EC20, 100% at ATP max; activation, % at 3 µM; 0.02% of 360,000 active; AID 602247;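 active = activation above the run cutoff, the mean activation of all test compounds plus 3 SD, cut at about 40% in these data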;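 also: peak over basal fluorescence ratio in a 140 s read after ATP addition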
M1 ag parental: counter-screen for M1 agonists: effect in parental CHO-K1 cells. AID 602248. 0.48% of 360,000 active. Fluo-8 calcium fluorescence; scaled to maximal ATP response, vehicle zero. activation, % at 3 µM; in the data active = activation above about 15%;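 also: untransfected CHO-K1 host cells lacking M1 receptor as counterscreen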
CHO-K1 Ca antag: nonselective inhibitor or artifact in parental CHO-K1 cells | ATP-induced calcium, Fluo-8 fluorescence | inhibition, % at 3 µM | 0.6% of 360,000 active;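 active = inhibition above a per-plate cutoff, the plate's mean sample inhibition plus 3 SD, cut at about 24% in these data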
M1 antag: blocks human M1 muscarinic receptor; AID 588852; 1.3% of 360,000 active; CHO-K1 hM1, Fluo-8 calcium fluorescence, ACh EC80 antagonist; inhibition, % at 3 µM;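 active = percent inhibition above its own plate's cutoff, namely the mean of that plate's compound wells plus 3 SD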;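 also: peak over basal fluorescence ratio during 140 s after agonist addition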
Of the large screens only hits and unclear results are named; the others gave an inactive call. Compounds with a hit are over-represented: about 2.4% of the library has one in this group of screens.

Cc1ccc(S(=O)(=O)CC2CSc3nc(N)cc(=O)n32)cc1 (configuration not stated)	none
CCC[C@@H](CN1CCC[C@H]1CN1C(N)=NC[C@@H]1Cc1ccccc1)N1C[C@@H]([C@H](C)CC)N(CCCC2CCCC2)C1=N	M1 antag 82
NC(=O)c1oc2ccccc2c1NC(=O)c1ccc(F)cc1	CHO-K1 Ca antag 27, M1 antag 62
COc1ccc(NC(=S)N(CCCN2CCC(C)CC2)Cc2cccs2)cc1	none
O=[N+]([O-])/C=C/c1cn(Cc2ccccc2)c2ccccc12	none
c1ccc2c(Nc3ccc4c(c3)OCCO4)c3c(nc2c1)CCCC3	M1 antag 28
CCCn1ncc(CN2CCC(CO)(Cc3ccc(OC)cc3)CC2)c1C	M1 antag 42
Cc1nc(C(=O)NCc2ccccc2)sc1C1(C)CC(c2ccccc2)=NO1 (configuration not stated)	CHRM1 agonist 17
CCOc1ccc(OCc2cccc(C(=O)N3CCCCCC3)c2)cc1	none
Cc1ccc(C(C)C)c(OCC(O)CN(C)Cc2ccccc2)c1 (configuration not stated)	none
O=C(CNC(=O)C1CCCCC1)Nc1ccccc1Cl	none
CC(=O)NS(=O)(=O)c1ccc(NC(=O)/C=C/c2ccco2)cc1	none
Cn1c(SCc2ccccc2Cl)nnc1-c1cnccn1	CHO-K1 Ca antag 24
O=C(N1CCN(CCO)CC1)N1c2ccccc2C=Cc2ccccc21	M1 antag 31
CC[C@H](C)[C@H]1CNC(=S)N1CC1CCN(CCCCc2ccccc2)CC1	M1 antag 71
O=C(CSc1ccc2ccccc2n1)c1ccc2c(c1)OCO2	CHO-K1 Ca antag 28.4
CCCC1Cc2c(sc3nc(SC)nc(N)c23)CO1 (configuration not stated)	none
O=C(c1ccco1)N1CCN(c2ccc(Cl)cc2)CC1	none
Cc1ccc(-c2nnc3ccc(SCC(=O)NCc4ccco4)nn23)cc1	none
CC(=O)N1c2ccc(C)cc2C(c2ccccc2)CC1C (configuration not stated)	none
CCOC(=O)C1(Cc2ccccc2)CCCN(C(=O)c2cnn(CC)c2)C1 (configuration not stated)	CHO-K1 Ca antag 29
O=C(/C(=C/c1ccc(Cl)cc1)c1nc2ccccc2[nH]1)c1cccs1	M1 antag 94.4
COc1ccc(/C=C/c2nc(-c3ccccc3)cc(=O)[nH]2)cc1	none
CCN(CC)CCNC(=O)c1ccc(NC(C)=O)cc1	none
COC(=O)C1=C(C)N(CCCC(=O)O)C(=O)NC1c1ccc2c(c1)OCO2 (configuration not stated)	none
Cc1ccc2c(c1)nnn2C1CCN(CC(=O)N(c2ccccc2)c2ccccc2)CC1	M1 antag 33.5
CCN(CC)S(=O)(=O)c1cccc(NC(=O)/C=C/c2ccc([N+](=O)[O-])cc2)c1	none
Cc1noc(C)c1CCC(=O)NC1CCCN(Cc2ccc(CC(C)C)cc2)C1 (configuration not stated)	M1 antag 54
CC(=O)c1cccc(CN2CCN(CCc3ccccc3)C(CCO)C2)c1 (configuration not stated)	none
CC(=O)N1CCCc2cc(S(=O)(=O)N3CCCC(C(=O)N4CCN(c5cc(C)ccc5C)CC4)C3)ccc21 (configuration not stated)	M1 antag 41
COCCNC(=O)CCC1CCN(Cc2ccc(-c3ccccc3)cc2)CC1	M1 antag 99.1
CCOC(=O)c1c(NC(=O)CN2C(=O)NC(C)(c3ccc(OC(F)F)cc3)C2=O)sc(C)c1C (configuration not stated)	CHRM1 agonist 18
O=C(COC(=O)c1ccc(F)c(S(=O)(=O)N2CCOCC2)c1)NCCc1ccccc1	M1 PAM 27
CC(N)c1csc(Nc2nncc3ccccc23)n1 (configuration not stated)	M1 antag 101.5
